Columns and labels:
Experiment in all cases: log2 ratio of Biotin-Ahx-Ub-VS probe labelling (fragment/DMSO); higher = less target engagement (more negative = stronger competition), active = hit call of the paper (q ≤ 0.05, log2 ratio ≤ -1)
Details in all cases: compound concentration: 200 uM; treatment time: 3 h
OTUD6B = target: T1, OTUD6B (UniProt Q8N6M0)
T1 sequence (whole entry): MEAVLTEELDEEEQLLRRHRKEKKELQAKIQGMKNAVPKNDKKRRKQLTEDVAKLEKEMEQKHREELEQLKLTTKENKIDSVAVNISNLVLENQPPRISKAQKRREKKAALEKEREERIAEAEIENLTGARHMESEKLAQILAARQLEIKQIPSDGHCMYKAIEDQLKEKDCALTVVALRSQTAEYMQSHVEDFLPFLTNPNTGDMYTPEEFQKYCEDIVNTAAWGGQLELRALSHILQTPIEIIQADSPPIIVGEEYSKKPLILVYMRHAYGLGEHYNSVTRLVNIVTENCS
Summary of the method: (§1)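 Each value is an average log2 ratio of fragment to vehicle, tested by unpaired t-test. The underlying Spectronaut label-free quantities were global-median-normalised, and only proteins with ≥2 unique peptides were included. Triplicate HEK293T lysate samples (495 µg) were exposed to fragment at 200 µM or vehicle for 3 h, then to Biotin-Ahx-Ub-VS at 0.5 µM final for 1 h, before NeutrAvidin enrichment of labelled DUBs, LysC and trypsin digestion, and diaPASEF LC-MS/MS.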

OTUD7B = target: T2, OTUD7B (UniProt Q6GQQ9)
T2 sequence (whole entry): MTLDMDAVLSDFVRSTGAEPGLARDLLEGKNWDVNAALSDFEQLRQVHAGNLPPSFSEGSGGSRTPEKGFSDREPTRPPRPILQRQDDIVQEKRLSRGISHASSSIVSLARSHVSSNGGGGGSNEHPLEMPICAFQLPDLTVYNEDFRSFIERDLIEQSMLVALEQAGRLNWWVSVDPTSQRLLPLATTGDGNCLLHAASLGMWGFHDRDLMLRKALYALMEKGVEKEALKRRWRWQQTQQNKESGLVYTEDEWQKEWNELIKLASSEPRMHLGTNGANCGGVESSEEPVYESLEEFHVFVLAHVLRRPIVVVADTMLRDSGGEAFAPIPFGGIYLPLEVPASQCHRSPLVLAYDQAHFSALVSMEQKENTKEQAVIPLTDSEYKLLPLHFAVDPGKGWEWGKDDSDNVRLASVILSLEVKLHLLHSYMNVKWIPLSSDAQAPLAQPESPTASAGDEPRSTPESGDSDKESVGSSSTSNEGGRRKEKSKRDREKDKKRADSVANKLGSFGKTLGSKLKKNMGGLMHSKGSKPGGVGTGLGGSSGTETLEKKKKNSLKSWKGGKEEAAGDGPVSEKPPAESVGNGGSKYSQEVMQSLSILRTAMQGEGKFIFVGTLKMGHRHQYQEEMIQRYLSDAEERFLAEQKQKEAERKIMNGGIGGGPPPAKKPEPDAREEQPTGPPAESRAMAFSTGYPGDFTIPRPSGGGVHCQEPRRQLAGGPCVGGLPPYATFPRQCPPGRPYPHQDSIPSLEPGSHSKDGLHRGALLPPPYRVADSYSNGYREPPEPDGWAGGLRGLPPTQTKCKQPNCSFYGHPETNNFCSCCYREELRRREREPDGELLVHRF
Summary of the method: as §1

PRPF8 = PRPF8 (UniProt Q6P2Q9)
Summary of the method: as §1

PSMD7 = target: T3, PSMD7 (UniProt P51665)
T3 sequence (whole entry): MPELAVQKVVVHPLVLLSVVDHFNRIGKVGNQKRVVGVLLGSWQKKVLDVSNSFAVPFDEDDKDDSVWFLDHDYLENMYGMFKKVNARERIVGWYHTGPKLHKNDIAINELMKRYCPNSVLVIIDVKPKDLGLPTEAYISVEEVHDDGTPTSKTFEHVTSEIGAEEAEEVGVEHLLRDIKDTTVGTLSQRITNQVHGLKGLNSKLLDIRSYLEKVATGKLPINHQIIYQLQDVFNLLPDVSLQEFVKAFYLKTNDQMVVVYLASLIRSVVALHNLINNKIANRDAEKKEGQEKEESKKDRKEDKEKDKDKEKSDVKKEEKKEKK
Summary of the method: as §1

UCHL1 = UCHL1 (UniProt P09936)
Summary of the method: as §1

UCHL3 = target: T4, UCHL3 (UniProt P15374)
T4 sequence (whole entry): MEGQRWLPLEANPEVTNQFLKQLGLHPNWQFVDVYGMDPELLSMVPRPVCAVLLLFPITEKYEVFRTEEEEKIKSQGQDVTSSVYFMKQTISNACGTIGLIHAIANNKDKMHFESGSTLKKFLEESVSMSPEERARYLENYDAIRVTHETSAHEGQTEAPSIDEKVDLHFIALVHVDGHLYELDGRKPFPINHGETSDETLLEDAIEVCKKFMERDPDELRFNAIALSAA
Summary of the method: as §1

UCHL5 = target: T5, UCHL5 (UniProt Q9Y5K5)
T5 sequence (whole entry): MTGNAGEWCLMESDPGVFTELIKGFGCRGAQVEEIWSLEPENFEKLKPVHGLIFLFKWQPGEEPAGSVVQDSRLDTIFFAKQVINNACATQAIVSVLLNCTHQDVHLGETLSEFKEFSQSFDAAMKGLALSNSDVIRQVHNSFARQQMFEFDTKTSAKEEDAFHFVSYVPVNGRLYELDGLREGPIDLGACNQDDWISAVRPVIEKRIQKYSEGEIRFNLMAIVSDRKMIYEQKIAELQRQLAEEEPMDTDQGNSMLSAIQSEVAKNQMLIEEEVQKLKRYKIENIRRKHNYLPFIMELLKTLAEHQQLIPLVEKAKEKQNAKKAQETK
Summary of the method: as §1

USP10 = USP10 (UniProt Q14694)
Summary of the method: as §1

USP15 = target: T6, USP15 (UniProt Q9Y4E8)
T6 sequence (whole entry): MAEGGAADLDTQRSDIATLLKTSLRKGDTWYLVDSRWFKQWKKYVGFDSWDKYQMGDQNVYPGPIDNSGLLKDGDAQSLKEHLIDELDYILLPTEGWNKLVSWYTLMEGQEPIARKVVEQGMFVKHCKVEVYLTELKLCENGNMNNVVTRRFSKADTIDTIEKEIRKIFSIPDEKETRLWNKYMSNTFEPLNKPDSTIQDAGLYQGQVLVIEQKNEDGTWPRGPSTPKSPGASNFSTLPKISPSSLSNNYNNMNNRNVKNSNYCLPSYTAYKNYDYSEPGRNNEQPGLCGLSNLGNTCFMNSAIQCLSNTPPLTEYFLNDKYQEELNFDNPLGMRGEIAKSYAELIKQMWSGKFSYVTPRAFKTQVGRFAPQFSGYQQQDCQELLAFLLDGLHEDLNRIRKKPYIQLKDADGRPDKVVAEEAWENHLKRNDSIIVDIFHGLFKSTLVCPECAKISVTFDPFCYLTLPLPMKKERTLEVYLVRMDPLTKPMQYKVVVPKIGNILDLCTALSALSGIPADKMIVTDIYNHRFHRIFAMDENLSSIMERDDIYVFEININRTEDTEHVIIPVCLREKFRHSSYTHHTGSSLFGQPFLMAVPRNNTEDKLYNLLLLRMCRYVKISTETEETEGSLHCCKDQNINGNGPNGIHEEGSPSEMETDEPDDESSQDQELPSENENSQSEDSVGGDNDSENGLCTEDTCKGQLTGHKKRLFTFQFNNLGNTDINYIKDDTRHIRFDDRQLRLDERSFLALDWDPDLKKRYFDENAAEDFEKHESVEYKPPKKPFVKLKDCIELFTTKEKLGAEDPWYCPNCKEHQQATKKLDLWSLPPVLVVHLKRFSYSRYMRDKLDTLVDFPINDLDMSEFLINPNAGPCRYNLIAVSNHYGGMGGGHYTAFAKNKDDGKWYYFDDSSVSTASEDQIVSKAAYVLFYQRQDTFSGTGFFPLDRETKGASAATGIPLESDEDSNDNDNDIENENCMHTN
Summary of the method: as §1

USP16 = USP16 (UniProt Q9Y5T5)
Summary of the method: as §1

Measured: log2 ratio of Biotin-Ahx-Ub-VS probe labelling

Sequence of USP16 (Q9Y5T5 whole entry, looked up): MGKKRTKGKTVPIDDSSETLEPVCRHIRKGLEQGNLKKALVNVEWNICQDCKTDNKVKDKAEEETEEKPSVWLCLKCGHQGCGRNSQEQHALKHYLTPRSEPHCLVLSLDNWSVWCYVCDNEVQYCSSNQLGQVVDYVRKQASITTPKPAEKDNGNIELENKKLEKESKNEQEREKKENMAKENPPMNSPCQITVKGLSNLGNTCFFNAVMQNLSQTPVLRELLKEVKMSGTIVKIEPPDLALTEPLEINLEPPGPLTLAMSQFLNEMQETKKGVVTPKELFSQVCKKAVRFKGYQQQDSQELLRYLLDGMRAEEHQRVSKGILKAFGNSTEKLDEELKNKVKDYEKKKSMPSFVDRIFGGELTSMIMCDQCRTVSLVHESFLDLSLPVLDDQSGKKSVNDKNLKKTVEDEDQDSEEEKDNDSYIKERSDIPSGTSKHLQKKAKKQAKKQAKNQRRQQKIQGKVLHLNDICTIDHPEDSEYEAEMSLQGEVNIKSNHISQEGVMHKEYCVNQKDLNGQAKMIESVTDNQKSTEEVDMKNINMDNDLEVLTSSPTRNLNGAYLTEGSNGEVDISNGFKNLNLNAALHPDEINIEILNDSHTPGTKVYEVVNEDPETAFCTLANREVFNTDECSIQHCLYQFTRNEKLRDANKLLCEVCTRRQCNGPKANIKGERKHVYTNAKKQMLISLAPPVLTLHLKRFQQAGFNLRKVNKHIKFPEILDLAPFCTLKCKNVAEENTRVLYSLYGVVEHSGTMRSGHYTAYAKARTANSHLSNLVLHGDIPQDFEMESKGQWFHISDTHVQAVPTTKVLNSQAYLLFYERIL
Sequence of UCHL1 (P09936 whole entry, looked up): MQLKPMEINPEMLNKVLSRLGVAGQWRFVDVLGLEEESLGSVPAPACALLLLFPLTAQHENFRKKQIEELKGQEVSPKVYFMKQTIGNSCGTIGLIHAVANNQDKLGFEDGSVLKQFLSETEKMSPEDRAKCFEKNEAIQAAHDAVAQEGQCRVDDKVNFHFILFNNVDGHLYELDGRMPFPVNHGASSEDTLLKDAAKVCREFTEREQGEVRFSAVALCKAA
Sequence of USP10 (Q14694 whole entry): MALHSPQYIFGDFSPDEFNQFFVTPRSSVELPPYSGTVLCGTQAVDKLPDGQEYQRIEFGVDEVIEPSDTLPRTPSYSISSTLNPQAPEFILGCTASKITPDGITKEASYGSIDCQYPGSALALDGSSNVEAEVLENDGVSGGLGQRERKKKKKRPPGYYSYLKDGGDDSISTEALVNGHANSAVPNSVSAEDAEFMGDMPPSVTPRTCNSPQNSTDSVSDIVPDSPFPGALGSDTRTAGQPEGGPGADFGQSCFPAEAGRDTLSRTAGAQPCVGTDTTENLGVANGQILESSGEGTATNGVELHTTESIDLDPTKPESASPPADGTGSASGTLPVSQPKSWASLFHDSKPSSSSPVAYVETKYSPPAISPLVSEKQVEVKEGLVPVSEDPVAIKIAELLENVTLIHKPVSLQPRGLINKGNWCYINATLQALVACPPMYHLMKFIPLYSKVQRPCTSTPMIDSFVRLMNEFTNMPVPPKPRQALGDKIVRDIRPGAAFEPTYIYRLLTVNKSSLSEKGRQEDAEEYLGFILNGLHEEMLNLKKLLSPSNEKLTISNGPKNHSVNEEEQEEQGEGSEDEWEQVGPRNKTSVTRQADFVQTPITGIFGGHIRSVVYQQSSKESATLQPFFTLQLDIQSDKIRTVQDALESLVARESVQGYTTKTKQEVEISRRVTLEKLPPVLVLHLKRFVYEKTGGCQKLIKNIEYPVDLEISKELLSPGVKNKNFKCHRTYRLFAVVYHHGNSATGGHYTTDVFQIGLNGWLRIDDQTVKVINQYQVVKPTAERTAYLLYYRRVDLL

O=C(CCl)Nc1cccc(NC(=O)c2ccccc2)c1
inactive: OTUD6B 0.292 | OTUD7B -0.595 | PRPF8 0.0439 | PSMD7 0.102 | UCHL3 -0.427 | UCHL5 0.221 | USP10 -0.0488 | USP15 -0.0163 | USP16 0.163
active: UCHL1 -1.07

Source: the supplement of paper PMC11732987, “Enantioselective OTUD7B fragment discovery through chemoproteomics screening and high-throughput optimisation” (Communications Chemistry, 2025)
